In PubChem BioAssay (NCATS):
Inconclusive results are not listed. Active and inactive are the calls of the source. Unless noted, calls come from the whole dose curve; as a rule, active = well fitted curve in either direction with a large enough effect (not every such curve was filed as active); inconclusive = small, poorly fitted or top-dose-only effect, or another doubt; inactive = flat fitted curve, though single readings scatter.

Assays:
[1] = target: Lysosomal acid glucosylceramidase (Homo sapiens) (UniProt P04062); assay: Glucocerebrosidase-p2 (AID 348; in the data active = potency below about 10 µM; note: potency is the fitted concentration of half-maximal effect); conditions: purified GBA, blue fluorogenic substrate, 40 min
Sequence of Lysosomal acid glucosylceramidase (Homo sapiens) (P04062 whole entry, looked up): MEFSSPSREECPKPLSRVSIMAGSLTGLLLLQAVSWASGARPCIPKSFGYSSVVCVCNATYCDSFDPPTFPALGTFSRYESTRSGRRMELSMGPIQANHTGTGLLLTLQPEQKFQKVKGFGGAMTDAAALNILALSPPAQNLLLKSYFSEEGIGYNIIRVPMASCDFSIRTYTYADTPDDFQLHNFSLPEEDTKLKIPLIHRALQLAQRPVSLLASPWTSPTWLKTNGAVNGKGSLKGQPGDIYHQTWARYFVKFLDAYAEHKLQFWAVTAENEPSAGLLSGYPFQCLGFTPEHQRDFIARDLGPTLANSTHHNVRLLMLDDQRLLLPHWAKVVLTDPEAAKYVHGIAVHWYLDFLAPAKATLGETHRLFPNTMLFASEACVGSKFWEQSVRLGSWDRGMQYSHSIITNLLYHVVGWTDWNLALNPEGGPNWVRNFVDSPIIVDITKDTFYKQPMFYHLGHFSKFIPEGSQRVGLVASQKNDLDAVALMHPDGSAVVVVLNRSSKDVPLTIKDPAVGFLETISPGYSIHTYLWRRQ
In short: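 Normal human glucocerebrosidase (0.2 nM) with blue fluorogenic substrate (80 uM final) in citrate/phosphate pH 5.9 with 10mM sodium taurocholate, 0.01% tween-20; 40 min RT, NaOH/glycine stop; fluorescence Ex 365/Em 440; AC50 from a titration from 0.6 nM upwards.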

[2] = AP1 Signaling Pathway (AID 357); conditions: ME-180 AP-1-bla reporter, EGF-induced, beta-lactamase ratio, 5 h; at 7.69 µM (top of the series) unless noted;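 note: ME-180 reporter cells stimulated with EGF at its EC50 level; % is set by controls: 0 for no effect and ±100 for the full control effect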
In short: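 Cells are seeded overnight, exposed to compound titrations and an EC50 level of EGF for 5 hours at 37 °C, then loaded with CCF4 dye for 2.5 hours. Beta-lactamase activity under the AP-1 element is read as a blue/green ratio.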

[3] = target: Cytochrome P450 1A2 (Homo sapiens) (UniProt P05177); assay: p450-cyp1a2 (AID 410; calls by dose curve; note: potency is the fitted concentration of half-maximal effect;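 for activity change, negative = inhibition: -100% = full effect of reference inhibitor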); conditions: recombinant CYP1A2, luciferin-ME demethylation, luminescence; series mostly up to 57 µM
Sequence of Cytochrome P450 1A2 (Homo sapiens) (P05177 whole entry, looked up): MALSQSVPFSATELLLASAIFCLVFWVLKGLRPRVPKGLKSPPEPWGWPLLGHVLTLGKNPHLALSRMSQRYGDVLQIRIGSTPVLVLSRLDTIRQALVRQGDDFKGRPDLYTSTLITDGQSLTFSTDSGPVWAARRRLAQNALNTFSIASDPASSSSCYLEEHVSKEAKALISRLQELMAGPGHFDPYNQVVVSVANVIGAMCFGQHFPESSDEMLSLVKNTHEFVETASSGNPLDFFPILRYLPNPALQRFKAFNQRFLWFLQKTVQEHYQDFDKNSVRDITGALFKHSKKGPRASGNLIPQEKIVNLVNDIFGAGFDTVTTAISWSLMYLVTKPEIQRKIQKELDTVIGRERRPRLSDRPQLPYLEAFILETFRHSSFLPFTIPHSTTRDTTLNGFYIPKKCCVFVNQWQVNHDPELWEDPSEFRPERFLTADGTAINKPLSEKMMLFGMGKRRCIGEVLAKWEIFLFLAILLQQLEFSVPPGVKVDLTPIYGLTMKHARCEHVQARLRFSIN
In short: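 O-Demethylation of luciferin 6' methyl ether by human CYP1A2 is monitored as luciferase luminescence. Substrate sits at Km (100uM); enzyme is 20nM. Values are scaled to 57 uM furafylline as maximal inhibition.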

[4] = NFAT Signaling Pathway (AID 444); conditions: Jurkat NFAT-bla M1, carbachol, beta-lactamase ratio, 5 h; at 7.69 µM (top of the series) unless noted;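 note: carbachol stimulus at about its EC50 of 1 µM final; % is set by controls: 0 for no effect and ±100 for the full control effect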
In short: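 Jurkat cells carrying an NFAT-driven β-lactamase reporter and co-transfected muscarinic M1 receptor were treated with compound plus carbachol (1 uM final, an EC50 level) for 5 h at 37 °C. CCF4 loading followed for 1 h at RT; 460/530 nm ratio gave %activity.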

[5] = Stat Signaling Pathway (AID 446); conditions: ME-180 (cervical carcinoma) SIE beta-lactamase reporter, IL-6 stimulated, 5 h; at 7.69 µM (top of the series) unless noted;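 note: ME-180 cervical cancer cells given 40 pM IL-6 alongside compound; SIE-controlled beta-lactamase reporter measured as 460/530 nm FRET emission ratio; % is set by controls: 0 for no effect and ±100 for the full control effect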
In short: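 Overnight-plated ME-180 cells bearing a STAT Inducible Element beta-lactamase reporter; 5 h co-exposure to compound and 40 pM IL-6; values normalized to 300 pM IL-6 and 125 nM JAK inhibitor controls.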

[6] = target: Glucocorticoid receptor (Homo sapiens) (UniProt P04150); assay: GR-EFC Redistribution (AID 451; calls by dose curve; note: potency is the fitted concentration of half-maximal effect); conditions: CHO-K1 GR-EFC translocation, beta-gal luminescence, 2 h
Sequence of Glucocorticoid receptor (Homo sapiens) (P04150 whole entry, looked up, the tested form may be a part): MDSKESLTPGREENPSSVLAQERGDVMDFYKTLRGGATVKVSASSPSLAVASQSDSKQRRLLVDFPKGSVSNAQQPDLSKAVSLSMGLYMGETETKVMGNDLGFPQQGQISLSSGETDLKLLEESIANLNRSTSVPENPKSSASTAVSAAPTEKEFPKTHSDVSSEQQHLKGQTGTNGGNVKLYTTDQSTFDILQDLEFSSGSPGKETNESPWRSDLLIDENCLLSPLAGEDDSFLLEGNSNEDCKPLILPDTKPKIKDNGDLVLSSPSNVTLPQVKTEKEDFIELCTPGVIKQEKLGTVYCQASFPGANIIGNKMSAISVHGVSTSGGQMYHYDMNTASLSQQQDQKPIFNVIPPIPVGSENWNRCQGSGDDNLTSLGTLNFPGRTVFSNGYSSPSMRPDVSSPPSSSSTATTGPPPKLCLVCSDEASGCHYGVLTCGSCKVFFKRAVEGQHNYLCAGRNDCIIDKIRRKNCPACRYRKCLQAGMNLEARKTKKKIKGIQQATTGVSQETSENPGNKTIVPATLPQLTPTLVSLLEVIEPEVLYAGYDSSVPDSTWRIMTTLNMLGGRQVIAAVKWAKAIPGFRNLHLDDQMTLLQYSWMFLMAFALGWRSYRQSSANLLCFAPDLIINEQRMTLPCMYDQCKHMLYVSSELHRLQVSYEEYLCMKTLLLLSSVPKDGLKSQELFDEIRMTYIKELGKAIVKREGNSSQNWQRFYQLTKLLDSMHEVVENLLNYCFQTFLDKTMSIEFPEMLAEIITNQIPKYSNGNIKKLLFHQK
In short: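 CHO-K1 cells stably expressing nuclear-localized β-gal enzyme acceptor and GR fused C-terminally to the enzyme donor fragment; ligand-driven nuclear translocation restores β-gal by complementation. Compounds titrated up to 46 uM final, 2 h at 37 °C; luminescence read.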

[7] = target: Mitogen-activated protein kinase 10 (Mus musculus) (UniProt Q61831); assay: JNK3 AlphaScreen Assay (AID 530); conditions: JNK3 lysate, c-Jun phosphorylation; series mostly up to 57.1 µM;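 note: kinase came from lysate of stimulated human HepG2 cells; signal reports phosphorylation of biotinylated GST-cJun 1-79 at Ser73 with 10 µM ATP; % is set by controls: 0 for no effect and ±100 for the full control effect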
In short: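 Phosphorylation of biotinylated GST-cJun(1-79) at Ser73 is measured by AlphaScreen proximity luminescence. Enzyme is JNK3 in HepG2 lysates activated with interleukin-1beta and tumor necrosis factor alpha; ATP is 10 uM final.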

[8] = target: 3',5'-cyclic-AMP phosphodiesterase 4B (Homo sapiens) (UniProt Q07343); assay: qHTS Assay for Inhibitors of PDE-IV (AID 607; active = well fitted activation curve with a large enough effect in the main read-out, with a control signal flat, not every such curve was filed as active; note: % of control where 0% means no effect); conditions: HEK293 ACTOne CNG channel cells, membrane potential fluorescence; series mostly up to 22.9 µM
Sequence of 3',5'-cyclic-AMP phosphodiesterase 4B (Homo sapiens) (Q07343 whole entry, looked up): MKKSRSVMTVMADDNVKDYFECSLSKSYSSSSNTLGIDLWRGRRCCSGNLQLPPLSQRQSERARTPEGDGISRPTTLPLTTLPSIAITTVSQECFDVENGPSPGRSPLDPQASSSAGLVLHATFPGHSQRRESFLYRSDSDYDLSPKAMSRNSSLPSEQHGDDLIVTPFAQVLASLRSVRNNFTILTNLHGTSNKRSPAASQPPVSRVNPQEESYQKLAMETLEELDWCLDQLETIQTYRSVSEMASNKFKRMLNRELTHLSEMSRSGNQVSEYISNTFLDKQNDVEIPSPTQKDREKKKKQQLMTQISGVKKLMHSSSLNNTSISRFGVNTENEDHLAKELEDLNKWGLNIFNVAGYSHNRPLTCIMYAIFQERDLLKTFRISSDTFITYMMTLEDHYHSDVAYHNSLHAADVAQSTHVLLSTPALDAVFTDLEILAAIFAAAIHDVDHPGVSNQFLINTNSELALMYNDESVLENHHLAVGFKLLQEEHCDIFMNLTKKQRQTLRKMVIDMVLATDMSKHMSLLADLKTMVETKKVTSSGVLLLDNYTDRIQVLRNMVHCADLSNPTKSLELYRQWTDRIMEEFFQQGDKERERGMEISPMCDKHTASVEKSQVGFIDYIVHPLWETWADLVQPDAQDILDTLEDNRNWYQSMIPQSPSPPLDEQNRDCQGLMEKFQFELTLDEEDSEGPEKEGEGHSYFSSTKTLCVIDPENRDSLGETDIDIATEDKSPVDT
In short: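 Live HEK293 cells with a modified cyclic nucleotide-gated (CNG) channel report intracellular cAMP via membrane-potential dye fluorescence (ex 535/em 590 nm). Endogenous PDE-IV was targeted. Compounds were tested at up to 22.9 uM final; RO 20-1724 100 uM served as control.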

[9] = target: Cytochrome P450 3A4 (Homo sapiens) (UniProt P08684); assay: qHTS Assay for Activators of Cytochrome P450 3A4 (AID 885; active = well fitted curve in the direction sought with a large enough effect; an effect the other way counts as inactive or inconclusive; note: nearly all actives have a fitted effect of over 65% in size); conditions: recombinant CYP3A4, Luciferin-PPXE luminescence, 60 min; series mostly up to 57.1 µM
Sequence of Cytochrome P450 3A4 (Homo sapiens) (P08684 whole entry, looked up): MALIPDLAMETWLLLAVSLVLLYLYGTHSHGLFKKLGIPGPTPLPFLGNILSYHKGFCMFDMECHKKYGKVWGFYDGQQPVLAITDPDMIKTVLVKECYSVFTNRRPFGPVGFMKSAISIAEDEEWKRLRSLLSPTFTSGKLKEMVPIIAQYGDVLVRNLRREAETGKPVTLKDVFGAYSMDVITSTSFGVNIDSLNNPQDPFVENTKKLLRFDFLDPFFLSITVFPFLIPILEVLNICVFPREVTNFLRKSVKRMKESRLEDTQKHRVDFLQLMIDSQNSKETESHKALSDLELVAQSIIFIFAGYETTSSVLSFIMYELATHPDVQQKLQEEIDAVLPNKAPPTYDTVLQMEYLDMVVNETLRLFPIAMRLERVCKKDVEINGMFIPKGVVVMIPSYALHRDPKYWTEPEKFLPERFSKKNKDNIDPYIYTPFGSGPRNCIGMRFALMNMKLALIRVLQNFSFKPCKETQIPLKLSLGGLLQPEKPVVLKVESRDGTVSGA
In short: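 Using 20nM recombinant human CYP3A4 in potassium phosphate (200mM), substrate Luciferin-PPXE at 25uM, luminescent luciferin detection followed a 60-min RT NADPH reaction; data scaled to 57 uM ketoconazole.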

[10] = Primary qHTS for small molecule stabilizers of the endoplasmic reticulum resident proteome: Secreted ER Calcium Modulated Protein (SERCaMP) assay (AID 1508630; active = well fitted curve in the direction sought with a large enough effect; an effect the other way counts as inactive or inconclusive; note: % is set by controls: 0 for no effect and ±100 for the full control effect); conditions: SH-SY5Y GLuc-SERCaMP (Gaussia luciferase released on ER calcium loss) secretion, thapsigargin, luminescence; series mostly up to 38.4 µM
In short: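 The SH-SY5Y reporter protocol was run at 3 concentrations up to 38.3 uM (primary) or 11 concentrations (follow-up): 16 h compound, 100 nM thapsigargin for 4 h, then extracellular luciferase luminescence.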

[11] = target: Cytochrome P450 2C19 (Homo sapiens) (UniProt P33261); assay: qHTS Assay for Inhibitors and Substrates of Cytochrome P450 2C19 (AID 899; active = well fitted curve in the direction sought with a large enough effect; an effect the other way counts as inactive or inconclusive; note: potency is the fitted concentration of half-maximal effect; nearly all actives have a fitted effect of over 60% in size); conditions: recombinant CYP2C19, luciferin-H EGE luminescence; series mostly up to 57.1 µM
Sequence of Cytochrome P450 2C19 (Homo sapiens) (P33261 whole entry, looked up): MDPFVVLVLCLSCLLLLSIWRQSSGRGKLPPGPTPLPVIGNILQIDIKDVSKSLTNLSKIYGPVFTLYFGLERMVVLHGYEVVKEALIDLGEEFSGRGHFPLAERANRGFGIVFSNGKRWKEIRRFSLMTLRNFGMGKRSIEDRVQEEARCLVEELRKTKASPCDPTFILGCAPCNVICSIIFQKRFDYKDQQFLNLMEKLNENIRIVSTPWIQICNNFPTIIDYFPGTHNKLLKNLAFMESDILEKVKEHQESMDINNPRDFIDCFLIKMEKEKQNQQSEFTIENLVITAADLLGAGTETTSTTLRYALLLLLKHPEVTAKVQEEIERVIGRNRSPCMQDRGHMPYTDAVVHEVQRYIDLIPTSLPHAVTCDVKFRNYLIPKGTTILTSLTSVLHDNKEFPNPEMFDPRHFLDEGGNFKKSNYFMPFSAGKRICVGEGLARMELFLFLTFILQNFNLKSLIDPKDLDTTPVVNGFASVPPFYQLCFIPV
In short: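 Human CYP2C19 (5nM) with Luciferin-H EGE at 10uM (its KM) in 50mM KPO4 was preincubated with compound for 10 min at 37C. NADPH regeneration started a 60 min 37C reaction. Luciferin was read by luminescence, normalized to 57uM ketoconazole.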

[12] = target: Glucocorticoid receptor (Homo sapiens) (UniProt P04150); assay: GR-GFP Redistribution (AID 450;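 active = compounds whose dose series gives a full or clear partial fitted curve of increased nuclear translocation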; note: potency is the fitted concentration of half-maximal effect); conditions: U2OS GR-GFP nuclear translocation, laser cytometry, 2 h
[13] = target: Cytochrome P450 2C9 (Homo sapiens) (UniProt P11712); assay: qHTS Assay for Inhibitors and Substrates of Cytochrome P450 2C9 (AID 883; active = well fitted curve in the direction sought with a large enough effect; an effect the other way counts as inactive or inconclusive; note: potency is the fitted concentration of half-maximal effect; nearly all actives have a fitted effect of over 60% in size); conditions: recombinant CYP2C9, luciferin-H luminescence, 60 min; series mostly up to 57.1 µM
Sequence of Cytochrome P450 2C9 (Homo sapiens) (P11712 whole entry, looked up): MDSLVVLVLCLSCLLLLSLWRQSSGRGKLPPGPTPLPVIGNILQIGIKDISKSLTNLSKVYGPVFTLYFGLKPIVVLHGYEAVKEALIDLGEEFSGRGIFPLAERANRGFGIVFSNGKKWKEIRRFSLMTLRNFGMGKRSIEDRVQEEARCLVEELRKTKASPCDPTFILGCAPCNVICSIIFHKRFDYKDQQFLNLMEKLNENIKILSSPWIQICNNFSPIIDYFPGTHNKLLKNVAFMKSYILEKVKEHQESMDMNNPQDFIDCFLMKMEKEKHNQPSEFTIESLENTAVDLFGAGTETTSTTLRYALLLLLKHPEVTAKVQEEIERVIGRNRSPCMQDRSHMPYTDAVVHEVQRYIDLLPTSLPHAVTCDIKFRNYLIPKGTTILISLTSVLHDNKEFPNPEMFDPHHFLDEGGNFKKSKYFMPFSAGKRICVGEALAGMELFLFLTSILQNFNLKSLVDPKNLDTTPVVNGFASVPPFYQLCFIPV
In short: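 Human CYP2C9 (10nM) hydroxylated Luciferin-H (100uM, at its KM) to luciferin in 25mM KPO4. Compound was preincubated 10 min at 37C, then NADPH regeneration started a 60 min reaction at 37C. Luminescence was read after detection reagent, normalized to 57uM sulphaphenazole.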

[14] = Confirmation and Secondary Assay for Modulators of Hemoglobin Beta Chain Splicing at IVS2 654 locus (AID 910; active = well fitted curve in the direction sought with a large enough effect; an effect the other way counts as inactive or inconclusive;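 note: per-well total GFP intensity by laser scanning cytometry after 2-day treatment; % of control where 0% means no effect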); conditions: HeLa EGFP-654 splicing reporter, GFP fluorescence, 48 h; series mostly up to 38.3 µM
In short: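 HeLa cells stably carrying EGFP interrupted by mutant beta-globin IVS2-654 intron (CMV-driven) were treated with compound for 2 days at 37C; corrected splicing was scored as total peak GFP intensity per well (488 nm excitation, 500-520 nm emission).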

[15] = Confirmation and Secondary Assay for Modulators of Hemoglobin Beta Chain Splicing at IVS2 705 locus (AID 930; active = well fitted curve in the direction sought with a large enough effect; an effect the other way counts as inactive or inconclusive;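 note: HeLa cells stably expressing the EGFP-705 splicing reporter; GFP fluorescence per well restored by corrected splicing of the IVS2-705 intron in EGFP; % of control where 0% means no effect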); conditions: HeLa EGFP-705 splicing reporter, GFP fluorescence, 48 h; series mostly up to 38.3 µM
In short: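 Splice-correction reporter: EGFP cDNA split by beta-globin intron 2 bearing the 705 mutation, stably in HeLa. Compound incubation 2 days, 37C; fluorescent objects 5-250 µm summed per well.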

O=C(Nc1cccc(F)c1)N1CC[C@@]2(CCCN(C(=O)c3cnccn3)C2)C1
inactive: Potency [1] > 11.4 µM | activity change, negative = inhibition [2] 4.63% | Potency [3] | activity change, negative = inhibition [4] 12.9% | activity, negative = inhibition [5] 2.65% | Potency [6] > 46 µM | Potency [7] | Potency [8] | Potency [9] | outcome [10]

Cn1cccc1C(=O)N1CCC2(CC1)CCN(c1cccc(-c3ccccc3)c1)CC2
inactive: Potency [1] > 11.4 µM | activity change, negative = inhibition [2] -12.9% | activity change, negative = inhibition [4] 16.5% | activity, negative = inhibition [5] -8.63% | Potency [6] > 46 µM | Potency [8] | outcome [10]
active: Potency [3] 20 µM

CC(=O)N1CCC2(CCCN(Cc3nccs3)C2)CC1
inactive: Potency [1] > 11.4 µM | activity change, negative = inhibition [2] 3.8% | Potency [3] | activity change, negative = inhibition [4] -6.07% | activity, negative = inhibition [5] 6.5% | Potency [6] > 46 µM | Potency [7] | Potency [8] | Potency [9] | outcome [10]
active: Potency [11] 5.01 µM

COc1ccc(C(=O)N2CCC3(CCN(Cc4ccncc4)CC3)CC2)cc1
inactive: Potency [1] > 11.4 µM | activity change, negative = inhibition [2] -7.79% | Potency [3] | activity change, negative = inhibition [4] -24.2% | activity, negative = inhibition [5] 11.1% | Potency [6] > 46 µM | Potency [7] | Potency [8] | Potency [9] | outcome [10]

COc1ccc(NC(=O)N2CC3(CCN(S(=O)(=O)c4ccccc4)CC3)C2)cc1
inactive: Potency [1] > 11.4 µM | activity change, negative = inhibition [2] -1.69% | Potency [3] | activity change, negative = inhibition [4] 10.6% | activity, negative = inhibition [5] -2.28% | Potency [6] > 46 µM | Potency [7] | Potency [8] | Potency [9] | outcome [10]

CS(=O)(=O)N1CCC2(CCCN(C(=O)Nc3cccc(F)c3)C2)CC1
inactive: Potency [1] > 11.4 µM | activity change, negative = inhibition [2] 3.4% | Potency [3] | activity change, negative = inhibition [4] 10.8% | activity, negative = inhibition [5] -4.84% | Potency [6] > 46 µM | Potency [7] | Potency [8] | Potency [9] | outcome [10]

N#Cc1cccc(-c2nc3cnc(N4CCNCC4)nc3n(C3CC3)c2=O)c1
inactive: Potency [1] > 11.4 µM | activity change, negative = inhibition [2] 13.2% | activity change, negative = inhibition [4] 26.2% | Potency [12] > 9.22 µM | Potency [6] > 46 µM | Potency [7] | Potency [8] | Potency [9] | outcome [10]
active: Potency [3] 5.01 µM | Potency [13] 0.631 µM

O=c1c(-c2ccc(F)c(F)c2)nc2cncnc2n1-c1ccccc1
active: Potency [3] 12.6 µM
inactive: Potency [1] > 11.4 µM | activity change, negative = inhibition [2] -19.9% | activity change, negative = inhibition [4] 3.06% | Potency [12] > 9.22 µM | Potency [6] > 46 µM | Potency [7] | Potency [9] | outcome [10]

Cc1cccc(CNc2nc(-c3ccccc3CN(C)C)nc3ccccc23)c1
active: Potency [3] 3.16 µM
inactive: Potency [1] > 11.4 µM | activity change, negative = inhibition [2] 20.6% | activity change, negative = inhibition [4] -22.2% | activity, negative = inhibition [5] -0.581% | Potency [6] > 46 µM | Potency [7] | Potency [9] | Potency [14] | outcome [15] | outcome [10]

CCNc1ncc2nc(-c3ccc(OC)cc3)c(=O)n(-c3ccc(OC)cc3)c2n1
inactive: Potency [1] > 11.4 µM | activity change, negative = inhibition [2] -16% | Potency [3] | activity change, negative = inhibition [4] -5.13% | Potency [12] > 9.22 µM | Potency [6] > 46 µM | Potency [7] | Potency [9] | outcome [10]

COC(=O)N1CCC2(CCCN(C(c3ccccc3)c3ccccc3)C2)CC1
active: Potency [3] 15.8 µM
inactive: Potency [1] > 11.4 µM | activity change, negative = inhibition [2] 11.9% | activity change, negative = inhibition [4] -16.3% | activity, negative = inhibition [5] 13.3% | Potency [6] > 46 µM | Potency [7] | Potency [8] | Potency [9] | outcome [10]

COc1ccc(C(=O)N2CCC3(CCCN(c4ncccn4)C3)CC2)cc1
inactive: Potency [1] > 11.4 µM | activity change, negative = inhibition [2] 0.224% | activity change, negative = inhibition [4] 13.8% | activity, negative = inhibition [5] -4.23% | Potency [6] > 46 µM | Potency [7] | Potency [8] | Potency [9] | outcome [10]
active: Potency [3] 20 µM

O=C(Nc1ccccc1)N1CCCC2(CCN(C(=O)c3cnccn3)CC2)C1
inactive: Potency [1] > 11.4 µM | activity change, negative = inhibition [2] 4.4% | Potency [3] | activity change, negative = inhibition [4] 15.7% | activity, negative = inhibition [5] 2.67% | Potency [6] > 46 µM | Potency [7] | Potency [8] | Potency [9] | outcome [10]

O=C(Nc1cccc(F)c1)N1CCCC2(CCN(C(=O)c3cnccn3)CC2)C1
inactive: Potency [1] > 11.4 µM | activity change, negative = inhibition [2] -5.64% | Potency [3] | activity change, negative = inhibition [4] -3.4% | activity, negative = inhibition [5] -5.83% | Potency [6] > 46 µM | Potency [7] | Potency [9] | outcome [10]

O=C(c1cc(C(F)(F)F)cc(C(F)(F)F)c1)N1CCC2(CC1)CN(Cc1ccncc1)C2
inactive: Potency [1] > 11.4 µM | activity change, negative = inhibition [2] -12.2% | activity change, negative = inhibition [4] -6.5% | activity, negative = inhibition [5] 5.6% | Potency [6] > 46 µM | Potency [7] | Potency [8] | Potency [9] | outcome [10]
active: Potency [3] 20 µM

O=C(c1ccco1)N1CCC[C@@]2(CCN(c3cccc(-c4ccccc4)c3)C2)C1
inactive: Potency [1] > 11.4 µM | activity change, negative = inhibition [2] -1.52% | activity change, negative = inhibition [4] -22.9% | activity, negative = inhibition [5] 3.03% | Potency [6] > 46 µM | outcome [10]
active: Potency [3] 15.8 µM | Potency [13] 5.01 µM
